PubChem BioAssay (NCATS)
A number with no mark means an inactive call. Records with an inconclusive call do not appear. Activity calls are given as the source filed them. Unless noted, calls come from the whole dose curve; as a rule, active = well fitted curve in either direction with a large enough effect (not every such curve was filed as active); inconclusive = small, poorly fitted or top-dose-only effect, or another doubt; inactive = flat fitted curve, though single readings scatter.

How the values were obtained:
[1] = target: Lysosomal acid glucosylceramidase (Homo sapiens) (UniProt P04062); assay: Glucocerebrosidase-p2 (AID 348; in the data active = potency below about 10 µM; note: potency is the fitted concentration of half-maximal effect); details: purified GBA, blue fluorogenic substrate, 40 min
In short: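 Compounds titrated from 0.6 nM upwards against 0.2 nM enzyme in pH 5.9 citric acid/KH2PO4, taurocholate, tween-20; blue fluorogenic substrate 80 uM, 40 min room temperature, stopped and read Ex 365/Em 440 for AC50.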

[2] = AP1 Signaling Pathway (AID 357); details: ME-180 AP-1-bla reporter, EGF-induced, beta-lactamase ratio, 5 h; at 7.69 µM (top of the series) unless noted;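 note: ME-180 reporter cells stimulated with EGF at its EC50 level; % is set by controls: 0 for no effect and ±100 for the full control effect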
In short: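 In this screen, ME-180 cells in Opti-MEM with 0.5% dialyzed FBS received EC50 EGF and compound titrations for 5 h. AP-1 reporter beta-lactamase was detected via CCF4 ratio, giving AC50 for positive and negative modulators.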

[3] = target: Cytochrome P450 1A2 (Homo sapiens) (UniProt P05177); assay: p450-cyp1a2 (AID 410; calls by dose curve; note: potency is the fitted concentration of half-maximal effect;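 for activity change, negative = inhibition: -100% = full effect of reference inhibitor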); details: recombinant CYP1A2, luciferin-ME demethylation, luminescence; series mostly up to 11.4 µM
In short: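 Human CYP1A2 (20nM) demethylated Luciferin-ME at its Km (100uM) in 100mM KPO4. After 10 min compound preincubation, NADPH regeneration ran the reaction 60 min at room temperature. Luciferin was read by luminescence, normalized to 57 uM furafylline.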

[4] = NFAT Signaling Pathway (AID 444); details: Jurkat NFAT-bla M1, carbachol, beta-lactamase ratio, 5 h; at 7.69 µM (top of the series) unless noted;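 note: carbachol stimulus at about its EC50 of 1 µM final; % is set by controls: 0 for no effect and ±100 for the full control effect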
In short: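 Jurkat cells carrying an NFAT-driven β-lactamase reporter and co-transfected muscarinic M1 receptor were treated with compound plus carbachol (1 uM final, an EC50 level) for 5 h at 37 °C. CCF4 loading followed for 1 h at RT; 460/530 nm ratio gave %activity.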

[5] = Stat Signaling Pathway (AID 446); details: ME-180 SIE beta-lactamase reporter, IL-6 stimulated, 5 h; at 7.69 µM (top of the series) unless noted;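 note: ME-180 cervical cancer cells given 40 pM IL-6 alongside compound; SIE-controlled beta-lactamase reporter measured as 460/530 nm FRET emission ratio; % is set by controls: 0 for no effect and ±100 for the full control effect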
In short: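 ME-180 cells carrying a SIE-driven beta-lactamase reporter are stimulated with 40 pM IL-6 for 5 h at 37C in the presence of compound. The 460/530 nm FRET substrate ratio is read after 2.5 h at RT. Data are normalised to 300 pM IL-6 and to 125 nM JAK inhibitor controls.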

[6] = target: Glucocorticoid receptor (Homo sapiens) (UniProt P04150); assay: GR-GFP Redistribution (AID 450;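 active = compounds whose dose series gives a full or clear partial fitted curve of increased nuclear translocation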; note: potency is the fitted concentration of half-maximal effect); details: U2OS GR-GFP nuclear translocation, laser cytometry, 2 h
[7] = target: Glucocorticoid receptor (Homo sapiens) (UniProt P04150); assay: GR-EFC Redistribution (AID 451; calls by dose curve; note: potency is the fitted concentration of half-maximal effect); details: CHO-K1 GR-EFC translocation, beta-gal luminescence, 2 h
In short: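 CHO-K1 cells stably expressing nuclear-localized β-gal enzyme acceptor and GR fused C-terminally to the enzyme donor fragment; ligand-driven nuclear translocation restores β-gal by complementation. Compounds titrated up to 46 uM final, 2 h at 37 °C; luminescence read.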

[8] = target: Cytochrome P450 2C9 (Homo sapiens) (UniProt P11712); assay: qHTS Assay for Inhibitors and Substrates of Cytochrome P450 2C9 (AID 883; active = well fitted curve in the direction sought with a large enough effect; an effect the other way counts as inactive or inconclusive; note: potency is the fitted concentration of half-maximal effect; nearly all actives have a fitted effect of over 60% in size); details: recombinant CYP2C9, luciferin-H luminescence, 60 min; series mostly up to 11.4 µM
In short: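 Human CYP2C9 (10nM) hydroxylated Luciferin-H (100uM, at its KM) to luciferin in 25mM KPO4. Compound was preincubated 10 min at 37C, then NADPH regeneration started a 60 min reaction at 37C. Luminescence was read after detection reagent, normalized to 57uM sulphaphenazole.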

[9] = target: Cytochrome P450 3A4 (Homo sapiens) (UniProt P08684); assay: qHTS Assay for Inhibitors and Substrates of Cytochrome P450 3A4 (AID 884; active = well fitted curve in the direction sought with a large enough effect; an effect the other way counts as inactive or inconclusive; note: potency is the fitted concentration of half-maximal effect; nearly all actives have a fitted effect of over 50% in size); details: recombinant CYP3A4, Luciferin-PPXE luminescence; series mostly up to 57.1 µM
In short: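 20 nM human CYP3A4 with 25 uM Luciferin-PPXE (at KM) in 200 mM KPO4, preincubated 10 min with compound; NADPH regeneration started a 60 min RT reaction. Luciferin detected by luminescence, normalized to 57 uM ketoconazole as full inhibition.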

[10] = target: Cytochrome P450 3A4 (Homo sapiens) (UniProt P08684); assay: qHTS Assay for Activators of Cytochrome P450 3A4 (AID 885; active = well fitted curve in the direction sought with a large enough effect; an effect the other way counts as inactive or inconclusive; note: nearly all actives have a fitted effect of over 65% in size); details: recombinant CYP3A4, Luciferin-PPXE luminescence, 60 min; series mostly up to 11.4 µM
In short: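 Human CYP3A4 (20 nM) with Luciferin-PPXE at 25 uM (its KM) in 200 mM KPO4; 10 min compound preincubation, then NADPH regeneration and 60 min reaction at RT. Luciferin read by luminescence; normalized to 57 uM ketoconazole full inhibition.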

[11] = target: Mitogen-activated protein kinase 10 (Mus musculus) (UniProt Q61831); assay: JNK3 AlphaScreen Assay (AID 530); details: JNK3 lysate, c-Jun phosphorylation; series mostly up to 11.4 µM;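 note: kinase came from lysate of stimulated human HepG2 cells; signal reports phosphorylation of biotinylated GST-cJun 1-79 at Ser73 with 10 µM ATP; % is set by controls: 0 for no effect and ±100 for the full control effect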
In short: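 JNK3 came from HepG2 lysates pre-activated with IL-1beta and TNF-alpha and phosphorylated biotinylated GST-cJun (1-79) at 10 uM ATP, pH 7.6, room temperature. Compounds were titrated. AlphaScreen signal used anti-phospho-cJun (Ser73) antibody.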

[12] = target: 3',5'-cyclic-AMP phosphodiesterase 4B (Homo sapiens) (UniProt Q07343); assay: qHTS Assay for Inhibitors of PDE-IV (AID 607; active = well fitted activation curve with a large enough effect in the main read-out, with a control signal flat, not every such curve was filed as active; note: % of control where 0% means no effect); details: HEK293 ACTOne CNG channel cells, membrane potential fluorescence; series mostly up to 22.9 µM
In short: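 HEK293 ACTOne cells with CNG channel (1000/well), endogenous PDE4; membrane potential dye, compounds up to 22.9 uM final. Fluorescence Ex 535/Em 590; RO 20-1724 (100 uM final) as reference.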

[13] = target: Cytochrome P450 2C19 (Homo sapiens) (UniProt P33261); assay: qHTS Assay for Inhibitors and Substrates of Cytochrome P450 2C19 (AID 899; active = well fitted curve in the direction sought with a large enough effect; an effect the other way counts as inactive or inconclusive; note: % is set by controls: 0 for no effect and ±100 for the full control effect; nearly all actives have a fitted effect of over 60% in size); details: recombinant CYP2C19, luciferin-H EGE luminescence; series mostly up to 11.4 µM
In short: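 Human CYP2C19 (5nM) with Luciferin-H EGE at 10uM (its KM) in 50mM KPO4 was preincubated with compound for 10 min at 37C. NADPH regeneration started a 60 min 37C reaction. Luciferin was read by luminescence, normalized to 57uM ketoconazole.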

[14] = target: Cytochrome P450 2D6 (Homo sapiens) (UniProt P10635); assay: qHTS Assay for Inhibitors and Substrates of Cytochrome P450 2D6 (AID 891; active = well fitted curve in the direction sought with a large enough effect; an effect the other way counts as inactive or inconclusive; note: potency is the fitted concentration of half-maximal effect; nearly all actives have a fitted effect of over 60% in size); details: recombinant CYP2D6, luciferin-ME EGE luminescence; series mostly up to 11.4 µM
In short: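 Human CYP2D6 (5 nM) with 30 uM Luciferin-ME EGE (at Km) in 100 mM KPO4, compound preincubated 10 min, then NADPH regeneration system for 60 min at room temperature. Luciferin read by luminescence; normalized to 1.43 uM quinidine.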

[15] = qHTS Assay for Identification of Small Molecule Agonists for Hypoxia Response Element Signaling Pathway (AID 914; active = well fitted activation curve with a large enough effect in the signal ratio, with a control signal flat, not every such curve was filed as active; the % refers to the signal ratio; note: % of control where 0% means no effect); details: ME-180 (cervical carcinoma) HRE-bla reporter, beta-lactamase ratio, CoCl2, 17 h; activation: active compounds read high
In short: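 HRE-bla ME-180 cells, overnight plating in Opti-MEM with 0.5% dialyzed FBS; cpd titration + EC50 CoCl2, 17 h, 37 degrees Celsius; CCF4 2.5 h RT; 460/530 nm ratio; AC50.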

[16] = target: ATP-dependent 6-phosphofructokinase (Trypanosoma brucei brucei) (UniProt O15648); assay: qHTS Assay to Find Inhibitors of T. brucei phosphofructokinase: hit validation (AID 492961; active = well fitted curve in the direction sought with a large enough effect; an effect the other way counts as inactive or inconclusive); details: T. brucei PFK, ADP-Glo luminescence; series mostly up to 51.4 µM
In short: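 PFK 1.25 nM, F6P 0.5 mM, ATP 0.1 mM, MgCl2 5 mM, 0.1 M TEA pH 8.0, Tween20 0.01%, BSA 0.1%; 45 min RT. ADP-Glo two-step detection, luminescence. qHTS titration; curve fitting with curve-class categorization.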

[17] = qHTS profiling for inhibitors of Plasmodium falciparum proliferation (AID 504749; active = well fitted curve in the direction sought with a large enough effect; an effect the other way counts as inactive or inconclusive;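 note: 0% = DMSO vehicle and full inhibition = artemisinin control; nearly all actives have a fitted effect of over 60% in size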); details: P. falciparum in erythrocytes, SYBR Green DNA, 72 h, at 28.7 µM (top of the series)
In short: (§1)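 P. falciparum-infected erythrocytes (0.3% parasitemia, 2.5% hematocrit final) were exposed to compounds for 72 h at 37 C in 5% CO2, then lysed with SYBR Green buffer overnight at room temperature; parasite DNA fluorescence was normalized to artemisinin and DMSO controls.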

DFO2036 = assay: as above; details: P. falciparum in erythrocytes, SYBR Green DNA, 72 h; series mostly up to 28.7 µM
In short: as §1

Chain of 3',5'-cyclic-AMP phosphodiesterase 4B (Homo sapiens) (Q07343 whole entry, looked up): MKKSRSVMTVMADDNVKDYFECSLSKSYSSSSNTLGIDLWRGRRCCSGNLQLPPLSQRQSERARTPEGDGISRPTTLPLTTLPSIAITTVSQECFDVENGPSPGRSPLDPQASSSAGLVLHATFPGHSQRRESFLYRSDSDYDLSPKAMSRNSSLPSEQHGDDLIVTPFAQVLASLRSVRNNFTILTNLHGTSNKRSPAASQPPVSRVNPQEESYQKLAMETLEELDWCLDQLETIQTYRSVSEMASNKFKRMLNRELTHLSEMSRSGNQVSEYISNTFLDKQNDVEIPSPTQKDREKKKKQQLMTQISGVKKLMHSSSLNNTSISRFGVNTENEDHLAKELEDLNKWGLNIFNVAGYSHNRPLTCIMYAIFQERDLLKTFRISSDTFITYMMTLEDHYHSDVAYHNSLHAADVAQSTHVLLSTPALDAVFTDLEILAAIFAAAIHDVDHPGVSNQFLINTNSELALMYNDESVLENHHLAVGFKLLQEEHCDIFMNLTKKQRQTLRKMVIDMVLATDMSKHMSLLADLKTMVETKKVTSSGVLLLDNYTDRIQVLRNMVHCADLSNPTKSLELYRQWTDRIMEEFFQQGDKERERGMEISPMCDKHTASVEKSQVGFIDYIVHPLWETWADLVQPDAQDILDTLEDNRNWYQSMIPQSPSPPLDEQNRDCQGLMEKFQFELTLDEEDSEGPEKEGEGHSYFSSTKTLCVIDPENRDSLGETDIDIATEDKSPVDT
Chain of Cytochrome P450 3A4 (Homo sapiens) (P08684 whole entry, looked up): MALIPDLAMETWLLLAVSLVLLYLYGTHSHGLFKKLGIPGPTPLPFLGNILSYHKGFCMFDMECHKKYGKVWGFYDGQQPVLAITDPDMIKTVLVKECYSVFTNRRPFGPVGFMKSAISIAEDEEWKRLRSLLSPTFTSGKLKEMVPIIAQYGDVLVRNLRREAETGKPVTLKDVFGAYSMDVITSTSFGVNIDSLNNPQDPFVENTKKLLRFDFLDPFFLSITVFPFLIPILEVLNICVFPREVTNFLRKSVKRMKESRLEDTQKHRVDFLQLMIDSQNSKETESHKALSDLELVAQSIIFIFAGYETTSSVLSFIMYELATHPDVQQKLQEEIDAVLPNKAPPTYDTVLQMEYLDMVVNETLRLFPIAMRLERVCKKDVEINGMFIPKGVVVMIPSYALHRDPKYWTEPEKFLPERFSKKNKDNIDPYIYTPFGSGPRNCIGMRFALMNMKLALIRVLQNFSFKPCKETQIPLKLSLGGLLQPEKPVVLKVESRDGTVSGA
Chain of Glucocorticoid receptor (Homo sapiens) (P04150 whole entry, looked up, the tested form may be a part): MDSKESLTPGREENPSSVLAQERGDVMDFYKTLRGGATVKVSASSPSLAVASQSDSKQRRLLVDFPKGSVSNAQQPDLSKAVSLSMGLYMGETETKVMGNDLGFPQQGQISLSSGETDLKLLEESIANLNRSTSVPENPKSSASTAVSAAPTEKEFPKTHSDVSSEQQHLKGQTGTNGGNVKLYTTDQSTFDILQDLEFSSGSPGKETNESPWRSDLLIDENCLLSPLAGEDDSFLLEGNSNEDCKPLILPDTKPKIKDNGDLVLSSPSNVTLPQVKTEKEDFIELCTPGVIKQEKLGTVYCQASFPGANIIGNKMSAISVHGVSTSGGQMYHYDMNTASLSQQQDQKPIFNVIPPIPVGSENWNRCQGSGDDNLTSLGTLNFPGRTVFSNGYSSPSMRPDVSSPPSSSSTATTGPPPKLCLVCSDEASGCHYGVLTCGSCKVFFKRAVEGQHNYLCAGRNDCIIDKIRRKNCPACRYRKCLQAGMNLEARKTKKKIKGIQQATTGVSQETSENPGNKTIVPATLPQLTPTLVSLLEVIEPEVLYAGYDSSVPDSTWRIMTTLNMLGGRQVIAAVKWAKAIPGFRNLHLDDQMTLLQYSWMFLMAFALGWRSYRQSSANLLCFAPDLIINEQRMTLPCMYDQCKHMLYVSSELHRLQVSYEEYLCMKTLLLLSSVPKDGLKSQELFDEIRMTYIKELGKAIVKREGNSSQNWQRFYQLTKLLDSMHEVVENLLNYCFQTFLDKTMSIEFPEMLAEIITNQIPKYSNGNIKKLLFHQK
Chain of Cytochrome P450 1A2 (Homo sapiens) (P05177 whole entry, looked up): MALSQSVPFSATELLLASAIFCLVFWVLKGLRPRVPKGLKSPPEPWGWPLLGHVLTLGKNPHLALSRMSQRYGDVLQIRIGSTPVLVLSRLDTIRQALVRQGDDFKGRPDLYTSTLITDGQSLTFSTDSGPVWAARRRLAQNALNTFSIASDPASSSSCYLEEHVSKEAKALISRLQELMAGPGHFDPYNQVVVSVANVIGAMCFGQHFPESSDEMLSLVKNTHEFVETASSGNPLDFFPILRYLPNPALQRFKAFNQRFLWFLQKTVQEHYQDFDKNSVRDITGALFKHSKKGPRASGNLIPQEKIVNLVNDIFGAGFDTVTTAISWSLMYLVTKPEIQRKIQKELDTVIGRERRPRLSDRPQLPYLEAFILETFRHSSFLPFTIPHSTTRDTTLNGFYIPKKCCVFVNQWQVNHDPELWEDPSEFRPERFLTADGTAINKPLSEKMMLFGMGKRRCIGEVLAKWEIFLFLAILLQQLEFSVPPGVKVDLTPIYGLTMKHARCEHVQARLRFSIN
Chain of Lysosomal acid glucosylceramidase (Homo sapiens) (P04062 whole entry, looked up): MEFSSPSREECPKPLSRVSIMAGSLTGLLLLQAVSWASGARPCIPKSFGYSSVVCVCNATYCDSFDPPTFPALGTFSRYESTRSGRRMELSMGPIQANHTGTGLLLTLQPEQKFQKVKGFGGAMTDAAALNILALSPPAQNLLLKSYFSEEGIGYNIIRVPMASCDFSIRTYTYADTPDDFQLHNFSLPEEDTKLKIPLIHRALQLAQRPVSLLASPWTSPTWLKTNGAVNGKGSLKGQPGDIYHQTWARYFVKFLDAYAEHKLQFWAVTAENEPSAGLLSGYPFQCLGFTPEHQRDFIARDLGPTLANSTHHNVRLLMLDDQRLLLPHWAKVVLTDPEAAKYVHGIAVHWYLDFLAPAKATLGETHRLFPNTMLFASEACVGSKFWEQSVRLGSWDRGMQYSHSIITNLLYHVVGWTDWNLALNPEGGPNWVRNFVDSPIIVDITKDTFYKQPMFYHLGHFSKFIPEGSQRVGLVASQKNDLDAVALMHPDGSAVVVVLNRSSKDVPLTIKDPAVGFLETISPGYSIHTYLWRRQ
Chain of Cytochrome P450 2D6 (Homo sapiens) (P10635 whole entry, looked up): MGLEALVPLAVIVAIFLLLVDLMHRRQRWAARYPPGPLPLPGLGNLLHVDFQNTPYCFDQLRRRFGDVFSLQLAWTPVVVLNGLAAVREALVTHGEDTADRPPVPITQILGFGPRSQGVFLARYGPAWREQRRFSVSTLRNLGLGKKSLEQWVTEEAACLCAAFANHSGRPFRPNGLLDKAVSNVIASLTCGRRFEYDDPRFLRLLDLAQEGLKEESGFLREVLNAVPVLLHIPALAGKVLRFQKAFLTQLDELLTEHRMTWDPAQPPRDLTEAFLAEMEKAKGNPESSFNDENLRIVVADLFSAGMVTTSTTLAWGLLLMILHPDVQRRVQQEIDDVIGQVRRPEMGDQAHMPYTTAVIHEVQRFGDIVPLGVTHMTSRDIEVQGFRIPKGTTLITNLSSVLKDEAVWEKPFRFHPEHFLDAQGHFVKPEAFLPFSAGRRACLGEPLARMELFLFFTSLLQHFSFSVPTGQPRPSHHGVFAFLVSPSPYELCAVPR
Chain of Cytochrome P450 2C9 (Homo sapiens) (P11712 whole entry, looked up): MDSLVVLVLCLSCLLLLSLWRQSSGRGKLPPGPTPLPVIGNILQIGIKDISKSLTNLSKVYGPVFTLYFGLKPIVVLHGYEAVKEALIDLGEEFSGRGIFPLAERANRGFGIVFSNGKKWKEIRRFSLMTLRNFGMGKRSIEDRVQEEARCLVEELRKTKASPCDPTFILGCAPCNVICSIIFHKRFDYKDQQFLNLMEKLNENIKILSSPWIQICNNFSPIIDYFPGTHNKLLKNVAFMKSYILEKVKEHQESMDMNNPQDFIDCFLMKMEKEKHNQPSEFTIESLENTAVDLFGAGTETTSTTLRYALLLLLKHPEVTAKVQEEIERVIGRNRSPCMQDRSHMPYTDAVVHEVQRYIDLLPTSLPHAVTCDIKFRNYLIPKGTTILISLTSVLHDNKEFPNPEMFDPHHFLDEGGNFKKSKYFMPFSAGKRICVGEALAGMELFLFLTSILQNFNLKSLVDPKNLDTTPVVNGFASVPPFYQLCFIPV
Chain of Cytochrome P450 2C19 (Homo sapiens) (P33261 whole entry, looked up): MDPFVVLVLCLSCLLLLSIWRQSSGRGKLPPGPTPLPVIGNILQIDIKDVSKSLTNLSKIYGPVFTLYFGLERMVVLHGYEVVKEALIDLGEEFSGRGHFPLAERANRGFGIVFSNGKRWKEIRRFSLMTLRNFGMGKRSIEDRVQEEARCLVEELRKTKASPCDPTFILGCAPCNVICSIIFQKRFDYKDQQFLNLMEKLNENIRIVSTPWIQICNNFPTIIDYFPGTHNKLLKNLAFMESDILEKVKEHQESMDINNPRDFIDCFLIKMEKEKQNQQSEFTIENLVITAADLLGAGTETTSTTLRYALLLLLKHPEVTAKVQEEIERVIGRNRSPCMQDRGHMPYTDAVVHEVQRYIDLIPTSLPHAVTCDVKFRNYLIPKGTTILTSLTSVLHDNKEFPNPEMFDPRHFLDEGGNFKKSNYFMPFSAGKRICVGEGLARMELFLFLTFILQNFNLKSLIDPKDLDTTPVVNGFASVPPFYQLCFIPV

With O=c1c(CCc2ccccc2)nc2cnc(Oc3cccc(Cl)c3)nc2n1C[C@H]1CCCO1 as the compound, how does the Potency [1] read?
Its Potency is over 11.4 µM.

What about the activity change, negative = inhibition [2] of the same compound?
The activity change, negative = inhibition was -27.5%.

What about the Potency [3] of the same compound?
The Potency was 3.98 µM (active).

What about the activity change, negative = inhibition [4] of the same compound?
Its activity change, negative = inhibition is -15.5%.

What about the activity, negative = inhibition [5] of the same compound?
Its activity, negative = inhibition is -17.7%.

And the Potency [6]?
Its Potency is over 9.22 µM.

What about the Potency [7] of the same compound?
Its Potency is over 46 µM.

What about the Potency [8] of the same compound?
Its Potency is 6.31 µM (active).

What about the Potency [9] of the same compound?
Its Potency is 0.501 µM (active).

What about the Potency [10] of the same compound?
Its Potency is “inactive”.

With O=C(Nc1cccc(Cl)c1)Nn1cnnc1 as the compound, how does the Potency [1] read?
The Potency was over 11.4 µM.

And the activity change, negative = inhibition [2]?
The activity change, negative = inhibition was 0.989%.

And the Potency [3]?
The Potency was 3.16 µM (active).

And the activity change, negative = inhibition [4]?
Its activity change, negative = inhibition is -6.38%.

And the activity, negative = inhibition [5]?
The activity, negative = inhibition was -6.44%.

And the Potency [6]?
Its Potency is over 46 µM.

What about the Potency [11] of the same compound?
The Potency was “inactive”.

What about the Potency [12] of the same compound?
The Potency was “inactive”.

What about the Potency [10] of the same compound?
Its Potency is “inactive”.

With Cc1ccc(-c2nnc(-c3ccc4ccccc4c3)o2)cc1 as the compound, how does the Potency [1] read?
The Potency was over 11.4 µM.

What about the activity change, negative = inhibition [2] of the same compound?
Its activity change, negative = inhibition is 13.5%.

What about the Potency [3] of the same compound?
The Potency was 0.631 µM (active).

What about the activity change, negative = inhibition [4] of the same compound?
Its activity change, negative = inhibition is -21%.

And the activity, negative = inhibition [5]?
Its activity, negative = inhibition is 14.3%.

And the Potency [6]?
Its Potency is over 46 µM.

What about the Potency [11] of the same compound?
The Potency was “inactive”.

And the Potency [12]?
Its Potency is “inactive”.

What about the Potency [10] of the same compound?
Its Potency is “inactive”.

Which Potency [1] does the source give for O=C1O[C@@H]([C@H](O)[C@H](O)[C@H](O)CO)[C@@H](O)[C@@H]1O here?
Its Potency is over 11.4 µM.

What about the activity change, negative = inhibition [2] of the same compound?
The activity change, negative = inhibition was 21.3%.

And the Potency [3]?
Its Potency is “inactive”.

What about the activity change, negative = inhibition [4] of the same compound?
The activity change, negative = inhibition was 6.28%.

What about the activity, negative = inhibition [5] of the same compound?
Its activity, negative = inhibition is -13.5%.

And the Potency [6]?
The Potency was over 46 µM.

And the Potency [11]?
Its Potency is “inactive”.

And the Potency [12]?
The Potency was “inactive”.

And the Potency [13]?
Its Potency is “inactive”.

For c1ccc2c(CN3CCN(Cc4c[nH]c5ccccc45)CC3)c[nH]c2c1, which Potency [1] is on record?
The Potency was over 11.4 µM.

And the activity change, negative = inhibition [2]?
Its activity change, negative = inhibition is -5.4%.

And the activity change, negative = inhibition [3]?
The activity change, negative = inhibition was -18.1% [at 2.29 µM].

What about the activity change, negative = inhibition [4] of the same compound?
Its activity change, negative = inhibition is 5.24%.

And the activity, negative = inhibition [5]?
The activity, negative = inhibition was 5.49%.

What about the Potency [7] of the same compound?
The Potency was over 9.22 µM.

What about the Potency [11] of the same compound?
The Potency was “inactive”.

And the Potency [12]?
The Potency was “inactive”.

And the Potency [14]?
Its Potency is 2.51 µM (active).

Which Potency [1] does the source give for C[C@]12CC[C@H]3c4ccc(O)cc4CC[C@@H]3[C@H]1CC[C@@H]2OP(=O)(O)O here?
The Potency was over 11.4 µM.

What about the activity change, negative = inhibition [2] of the same compound?
The activity change, negative = inhibition was -3.92%.

And the activity change, negative = inhibition [3]?
Its activity change, negative = inhibition is -11.2% [at 2.29 µM].

What about the activity change, negative = inhibition [4] of the same compound?
The activity change, negative = inhibition was 9.37%.

And the activity, negative = inhibition [5]?
Its activity, negative = inhibition is 2.17%.

What about the Potency [11] of the same compound?
Its Potency is “inactive”.

And the Potency [12]?
The Potency was “inactive”.

And the activation [15]?
Its activation is 11.8%.

What about the outcome [16] of the same compound?
Its outcome is “inactive”.

What about the activity, negative = inhibition ([17]; parasite line A) of the same compound?
The activity, negative = inhibition was 12.7%.

And the activity, negative = inhibition ([17]; parasite line B)?
Its activity, negative = inhibition is 13.6%.

And the Potency (DFO2036)?
Its Potency is “inactive”.
